Entries with a potency or affinity are not part of this list.
Each compound was assayed against Potassium voltage-gated channel subfamily KQT member 2 (Rattus norvegicus) (UniProt O88943) (assay: KCNQ2 channel inhibition, SAR follow-up, selectivity assay for TASK1 inhibitor project, cell-based, FluxOR thallium flux, concentration-response (AID 652192)). Conditions: KCNQ2 cell line, FluxOR thallium flux fluorescence; series mostly up to 30 µM; flux ratio, lower = inhibition: at the top concentration;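 active = peak inhibition of the KCNQ2 potassium channel over 30% at some tested dose, with a fitted dose response curve; inactive = no inhibition at any dose, or no curve fitted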.
Sequence of Potassium voltage-gated channel subfamily KQT member 2 (Rattus norvegicus) (O88943 whole entry, looked up): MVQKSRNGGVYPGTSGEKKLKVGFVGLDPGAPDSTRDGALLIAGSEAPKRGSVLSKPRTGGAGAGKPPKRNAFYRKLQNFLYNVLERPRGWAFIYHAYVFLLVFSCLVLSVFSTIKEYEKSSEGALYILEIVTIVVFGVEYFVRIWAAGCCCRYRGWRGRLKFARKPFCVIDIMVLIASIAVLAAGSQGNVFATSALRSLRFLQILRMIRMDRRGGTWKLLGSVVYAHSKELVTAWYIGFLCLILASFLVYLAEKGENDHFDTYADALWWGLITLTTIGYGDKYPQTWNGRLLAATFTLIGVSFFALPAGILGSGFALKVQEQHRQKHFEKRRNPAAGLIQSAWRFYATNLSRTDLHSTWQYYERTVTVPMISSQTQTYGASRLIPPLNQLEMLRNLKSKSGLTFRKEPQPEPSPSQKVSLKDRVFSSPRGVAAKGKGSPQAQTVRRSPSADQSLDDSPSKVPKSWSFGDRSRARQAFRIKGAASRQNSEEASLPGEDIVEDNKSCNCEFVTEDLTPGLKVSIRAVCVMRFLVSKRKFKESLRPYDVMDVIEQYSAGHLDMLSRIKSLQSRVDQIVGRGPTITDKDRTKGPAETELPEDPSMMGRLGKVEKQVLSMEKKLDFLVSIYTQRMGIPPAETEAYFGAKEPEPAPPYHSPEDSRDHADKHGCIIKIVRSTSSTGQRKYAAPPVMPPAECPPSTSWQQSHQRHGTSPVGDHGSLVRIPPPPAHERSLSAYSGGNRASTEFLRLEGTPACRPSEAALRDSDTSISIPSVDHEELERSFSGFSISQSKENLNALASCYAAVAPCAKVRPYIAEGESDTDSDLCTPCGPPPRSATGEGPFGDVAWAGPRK

Flux ratio, lower = inhibition, inactive:
CCOc1ccc(NC(=O)c2cccc(NC(=O)C3CCCC3)c2)cc1 0.18
CCOc1ccccc1NC(=O)c1cccc(C(=O)NC2CCCC2)c1 0.179
Cc1ccccc1C(=O)Nc1cccc(NC(=O)c2ccccc2)c1 0.195
O=C(Nc1cccc(NC(=O)c2cccc(F)c2)c1)c1ccccc1 0.2
Cc1cccc(C(=O)Nc2cccc(NC(=O)c3cccc(C)c3)c2)c1 0.203
CCOc1ccccc1C(=O)Nc1cccc(NC(=O)C2CCCC2)c1 0.144
O=C(Nc1cccc(NC(=O)c2ccccn2)c1)c1ccccc1 0.202
CCOc1ccccc1NC(=O)c1cccc(NC(=O)CC2CCCCC2)c1 0.163
COc1cccc(C(=O)Nc2cccc(NC(=O)c3cccc(C)c3)c2)c1 0.169
COc1ccccc1NC(=O)c1cccc(NC(=O)C2CCCCC2)c1 0.175
O=C(Nc1cccc(NC(=O)c2ccccc2Cl)c1)c1ccccc1 0.169
CC(C)(C)c1ccc(C(=O)Nc2cccc(NC(=O)c3ccccc3)c2)cc1 0.169
CCOc1ccccc1NC(=O)c1cccc(NC(=O)c2ccc(C(F)(F)F)cc2)c1 0.195
COc1ccccc1NC(=O)c1cccc(NC(=O)c2ccccc2OC)c1 0.172
COc1ccc(CC(=O)NCc2ccccc2-c2ccccc2C(=O)NCc2ccc(F)cc2F)cc1 0.098
CCOc1ccccc1NC(=O)c1cccc(NC(=O)C2CCOC2)c1 (configuration not stated) 0.201
CCOc1ccccc1NC(=O)c1cccc(NC(=O)c2cccc(Cl)c2)c1 0.168
O=C(Nc1cccc(NC(=O)c2ccoc2)c1)c1ccccc1 0.171
COc1ccccc1C(=O)Nc1cccc(NC(=O)c2ccccc2)c1 0.162
CCOc1ccccc1NC(=O)c1cccc(NC(=O)c2ccccc2C(F)(F)F)c1 0.183
COc1c(F)cccc1C(=O)Nc1cccc(NC(=O)c2cccc(C)c2)c1 0.365
O=C(Nc1ccccc1Cl)c1cccc(NC(=O)C2CCCC2)c1 0.161
Cc1cccc(C(=O)Nc2cccc(NC(=O)c3ccccc3C(C)C)c2)c1 0.166
O=C(Nc1cccc(NC(=O)c2cccnc2)c1)c1ccccc1 0.219
COc1ccc(C(=O)Nc2cccc(NC(=O)c3cccc(C)c3)c2)cc1 0.18
O=C(Nc1cccc(NC(=O)c2ccccc2C(F)(F)F)c1)c1ccccc1 0.219
CCOc1ccccc1NC(=O)c1cccc(NC(=O)c2ccc(Cl)cc2)c1 0.181
COc1ccc(F)cc1C(=O)Nc1cccc(NC(=O)c2cccc(C)c2)c1 0.39
Cc1cccc(C(=O)Nc2cccc(NC(=O)c3cccs3)c2)c1 0.169
Cc1cccc(C(=O)Nc2cccc(NC(=O)c3ccc(C(F)(F)F)cc3)c2)c1 0.16
Cc1cccc(C(=O)Nc2cccc(NC(=O)c3ccncc3)c2)c1 0.163
COc1ccccc1NC(=O)c1cccc(NC(=O)c2ccccc2)c1 0.168
